The source of these data is PubChem BioAssay AID686979 (National Center for Advancing Translational Sciences (NCATS), 2013).

“And” between values parts separate entries of the source, which are not always exact repeats. Equal entries are not always repeated. Screen size: about 420,000 compounds; about 50,000 (12%) were called active. Entries that show only a call come without a potency. About 26% were inconclusive and are not listed. Calls come from the whole dose curve; as a rule, active = well fitted inhibition curve with a large enough effect; inconclusive = small, poorly fitted or top-dose-only effect; inactive = flat fitted curve, though single readings scatter. The sample as a whole holds a higher share of actives than the screen did.
Potency is the fitted concentration of half-maximal effect.

The assay in a line: qHTS for Inhibitors of human tyrosyl-DNA phosphodiesterase 1 (TDP1): qHTS in cells in presence of CPT. Note: nearly all actives have a fitted effect of over 55% in size. To be noted: chicken DT40 Tdp1-/-;hTDP1 cells + 20 nM CPT, ATP luminescence, 48 h; series mostly up to 46.2 µM. Summed up:
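Cell growth measured by CellTiter-Glo luminescence after a minimum 48 h, 37 C compound exposure with 20 nM CPT in Tdp1-knockout DT40 cells stably expressing hTDP1, seeded 400/well; qHTS titration format.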
For orientation: In qHTS, concentration-response curves come from the screen itself.
Turning to `COc1ccc(NC(=O)C2CCCN(S(=O)(=O)c3cccc4nonc34)C2)cc1Cl` (centres undefined), the Potency result is “inactive”. The result for `O=c1[nH]c(/C=C\c2cccc(C(F)(F)F)c2)nc(O)c1[N+](=O)[O-]` reads “inactive”; that for `Cc1[nH]c2ccc(C(=O)N3CCN(C)CC3)cc2c1C`, “inactive”; that for `CCNCc1cc2cc(C)ccc2[nH]c1=O`, 18.4 µM (active). The result for `Cc1cc(C)c2c(=O)[nH]c(SCC(=O)Nc3ccc(Br)cc3)nc2n1` reads “inactive”. In the case of `Cc1ccc(SCC(=O)NNC(=O)c2ccc(S(C)(=O)=O)cc2)cc1` it was “inactive”; in that of `Cc1ccc(S(=O)(=O)n2oc(=O)c(C3CCCCC3)c2N)cc1`, “inactive”. `Cc1cc(NC(=O)CCC(=O)N(Cc2ccccc2)C(C(=O)NC2CCCC2)c2ccc(C)o2)no1` (centres undefined): the Potency result was “inactive”. In the case of `Cc1nc(-c2ccc(F)cc2)c(CC(=O)N(C)CC(=O)Nc2c(C)cccc2C)s1` it was “inactive”; in that of `O=C1c2ccccc2-c2ccccc2NC1O` (centres undefined), “inactive”. With `Cc1cc(Nc2ccccc2)nc(N)n1`, the Potency entry is “inactive”. In the case of `C[C@H]1CN([C@@H](C)CO)C(=O)c2cc(Br)cnc2O[C@H]1CN(C)S(=O)(=O)c1cccs1` it was “inactive”; in that of `C[N+]1(CC(=O)c2cccs2)CCOCC1`, “inactive”. For `Cc1ccc(OCCNC(=O)CN2C(=O)NC3(CCCC3)C2=O)cc1`, the Potency entry is “inactive”. The result for `COc1cccc(C(=O)Nc2nnc(S(=O)(=O)N(C)c3ccccc3)s2)c1` reads “inactive”; that for `Cc1cc(=O)c2ccc(NC(=O)c3ccccc3)cc2[nH]1`, “inactive”. Regarding `CCC(C)NC(=O)/C=C/c1ccc(S(=O)(=O)NCc2ccco2)cc1` (centres undefined), the Potency result is “inactive”. Take `CNc1ccc(-c2nc(-c3ccco3)no2)cc1[N+](=O)[O-]`: the Potency entry is “inactive”. The result for `CC[C@@H](C)[C@@H](C(=O)N1CCN(C(=O)OC(C)(C)C)CC1)n1cc(CCC(=O)O)nn1` reads “inactive”; that for `COc1ccc(C2(O)C(=O)Nc3ccccc32)cc1` (centres undefined), “inactive”; that for `O=c1cc(CO)oc(C(Nc2cccc(C(F)(F)F)c2)c2ccccn2)c1O` (centres undefined), “inactive”. In the case of `COc1ccc(CN2CCCC(C(=O)N3CCCCC3)C2)cc1` (centres undefined) it was “inactive”; in that of `CCOC(=O)CNc1nc(Cl)nc(Nc2ccccc2)n1`, “inactive”. Take `Cc1ccc(Cn2c(CCCNC(=O)C3CCCCC3)nc3ccccc32)cc1`: the Potency was 16.4 µM (active).

`O=[N+]([O-])c1ccccc1S(=O)(=O)Nc1cccc2cccnc12`: the Potency was 794 nM (active) and 3.26 µM (active).

Turning to `O=C(Nc1ccccc1F)c1ccc(S(=O)(=O)N2CCCCCC2)cc1`, the Potency result was “inactive”. In the case of `Cc1oc2c(c1C(=O)Nc1ccc(F)c(F)c1)C1=NCCN1C=N2` it was “inactive”. In the case of `O=C(c1cc(-c2ccc(O)cc2)on1)N1CCOCC1` it was “inactive”. In the case of `Cc1nc(COc2cccc(Cl)c2)sc1C(=O)/C=C/N(C)C` it was “inactive”; in that of `CCOCCc1nn2c(=O)cc(COC(=O)CNC(=O)c3ccc(C(C)(C)C)cc3)nc2s1`, 16.4 µM (active). `COC1C(CO)OC(n2cnc3c(=S)nc(N)[nH]c32)C1O` (centres undefined): the Potency is 16.4 µM (active). For `COc1ccc(NC(=O)c2ccccc2CC[N+](=O)[O-])cc1`, the Potency result is “inactive”. On to `Nc1cccc(-c2cncc(N3CCN(Cc4ccccn4)CC3)n2)c1`, for which the Potency result is “inactive”. The result for `C/C(=N\NC(=O)c1ccccc1C)c1ccc(N2CCOCC2)cc1` reads “inactive”; that for `COc1ccc(N(C)C(=O)CCS(=O)(=O)c2cccc3nsnc23)cc1`, “inactive”; that for `Cc1c(C(=O)NCC2CCCN(C)C2)cnn1-c1nccc(-c2ccco2)n1` (centres undefined), “inactive”.

As to `Cn1cccc1C(=O)OCC(=O)c1ccc(Br)s1`, the Potency result was “inactive”. `COc1ccccc1-c1nc(NCc2cccs2)c2ccccc2n1`: the Potency was 16.4 µM (active). In the case of `CC(C)OC(=O)c1c(NC(=O)c2ccco2)sc2c1CCCC2` it was “inactive”; in that of `CC(C)C1Cc2[nH][nH]c(=O)c2C(c2ccc(Cl)cc2)O1` (centres undefined), “inactive”. The result for `CCSc1nnc2c(n1)OC(c1ccc(OCC(=O)O)cc1)Nc1ccccc1-2` (centres undefined) reads “inactive”; that for `O=C(CN(C(=O)CNC(=O)c1cccs1)c1cccc(F)c1)NC1CCCCC1`, “inactive”. As to `CC(=O)c1nn(-c2ccc(C)cc2)cc1C(=O)c1cccc(Br)c1`, the Potency entry is “inactive”. For the molecule `COC(=O)c1ccc(NS(=O)(=O)c2cc3c4c(c2)C(C)C(=O)N4CCC3)cc1` (centres undefined), the Potency entry is “inactive”. In the case of `CC1CCN(C(=O)c2ccc3c(c2)NC(=O)CN3)CC1` it was “inactive”; in that of `CC1=C(C(=O)OC2CCCCC2)C(c2ccccc2F)NC(=O)N1` (centres undefined), “inactive”; in that of `COc1ccc(NC(=O)CSc2nnc(C3CC3)n2C)cc1S(=O)(=O)N1CCCCC1`, “inactive”.

`CCNC(=O)N1CCNC(=O)C1CC(=O)Nc1ccc(C(=O)OCC)cc1` (centres undefined): the Potency entry is “inactive”. The result for `CN(CC(=O)Nc1ccc(Cl)cc1)C(=O)c1ccc(COc2ccccc2)cc1` reads “inactive”; that for `CC1(NC(=O)CCS(=O)(=O)c2ccc(Cl)cc2)CCS(=O)(=O)C1` (centres undefined), “inactive”; that for `CN(C)CCCN(C(=O)COc1ccccc1)c1nc2c(Cl)cccc2s1`, “inactive”. The result for `CCOC(=O)C1=C(C)NC(=S)NC1c1cccs1` (centres undefined) reads “inactive”; that for `COc1ccc(Cl)cc1-n1c(CCC(=O)O)ccc1-c1ccc(C)cc1`, “inactive”; that for `O=C(CN1CCCSc2ccccc21)N1CCN(S(=O)(=O)c2cccc(F)c2)CC1`, 16.4 µM (active).

`COc1ccc(NC(=O)c2cc3cc(C)ccc3n2C)cc1`: the Potency entry is “inactive”. For `CCCCOc1ccc(CSC(=N)N)cc1[N+](=O)[O-]`, the Potency is 13 µM (active). In the case of `COCc1c(C(=O)N/N=C\c2cccnc2)nnn1-c1nonc1N` it was “inactive”; in that of `O=C(Nc1ccc2nc(SCC(=O)N3CCCc4ccccc43)sc2c1)c1ccc(Cl)cc1`, 5.17 µM (active); in that of `O=C(O)c1cc(S(=O)(=O)NC2CCCc3ccccc32)ccc1O` (centres undefined), “inactive”. Consider `O=S(=O)(c1ccc(OCC(O)CN2CCN(c3ccccc3Cl)CC2)cc1)N1CCOCC1` (centres undefined), for which the Potency is 14.6 µM (active). The result for `O=C(NCc1cccs1)c1ccc(CS(=O)Cc2ccccc2Cl)o1` (centres undefined) reads “inactive”. As to `CC1CCN(c2nc3c(c(=O)[nH]c(=O)n3C)n2CCCc2ccccc2)CC1`, the Potency is 16.4 µM (active). As for `C[C@H](CO)N1C[C@H](C)[C@H](CN(C)C(=O)c2ccncc2)OCc2ccccc2-c2c(n(C)c3ccccc23)C1=O`, the Potency entry is “inactive”.

In the case of `O=C(NC1CC1)C(Cc1ccccc1)NS(=O)(=O)c1ccccc1F` (centres undefined), the Potency was 16.4 µM (active).
